# Laboratory results reported in the supplement of paper PMC5940239.
# System: Madurella mycetomatis MM55
# Assay: percent growth relative to solvent control; higher = less inhibition, active = 20 or less
# Conditions: 100 µM; 7 days
row,SMILES,percent growth
1,CCN(CC)C(=O)N1CCN(C)CC1,89.3% (inactive)
2,COc1ccc(S(=O)(=O)Nc2ccc(CN3CCN(C(=O)c4cccc(C#N)c4)CC3)cc2)cc1,113% (inactive)
3,CC(C)C(C(=O)Nc1ccc(S(=O)(=O)N(C)C)cc1)c1ccc(Cl)cc1 (centres undefined),121% (inactive)
4,Cc1cccnc1NC(=O)c1cccc(OCc2c(C)noc2C)c1,85.1% (inactive)
5,Cc1cnc(CCNC(=O)c2cc(-c3ccc(Cl)cc3)cs2)[nH]1,94.3% (inactive)
6,CCOC(=O)c1cc(-c2csc(Nc3c(C)cc(C)cc3C)n2)on1,92.2% (inactive)
7,c1cc(C2=NCCN2)cc(-c2cc(-c3ccc(C4=NCCN4)cc3)no2)c1,73.8% (inactive)
8,O=C(NCCN1CCCC1)c1cc(NCCCCN2CCC(F)(F)CC2)nc2ccc(Cl)cc12,61.8% (inactive)
9,CCOc1ccc(-c2nc(NC(=O)CS(=O)(=O)c3ccccc3)sc2C)cc1,51.4% (inactive)
10,COc1ccc(-c2cnc3ccc(NCc4ccc(S(N)(=O)=O)cc4)nn23)cn1,86.7% (inactive)
11,Cn1ccnc1CNCCS(=O)(=O)c1cccc(Nc2ccc(-c3cccc(F)c3)cn2)c1,65.7% (inactive)
12,CN(C(=O)c1cc2c(-c3cncnc3)cccc2[nH]1)c1ccccc1,51.3% (inactive)
13,Cc1cc(NC(=O)c2ccc(Oc3ccc(Cl)cc3O)o2)no1,135% (inactive)
14,Cc1[nH]c2cc(F)cc(F)c2c(=O)c1-c1ccc(Oc2ccc(OC(F)(F)F)cc2)cc1,95.7% (inactive)
15,CCC(C)NC(=O)c1ccc(NC(=O)C2(c3ccccc3)CCCC2)cc1 (centres undefined),96.7% (inactive)
16,CNC(=O)C1Cc2ccccc2N1C(=O)Cc1ccc(F)cc1 (centres undefined),116% (inactive)
17,O=[N+]([O-])c1cn2c(n1)OC[C@@H](OCc1ccc(OC(F)(F)F)cc1)C2,97.3% (inactive)
18,COc1ccc(-c2nc(-c3cccc(NC(=O)Cc4ccc(F)cc4)c3)no2)cc1OC,95% (inactive)
19,COc1ccc(C2=NCCN2)cc1-c1cn(-c2cccc(C3=NCCN3)c2)nn1,94% (inactive)
20,CCN(CC)CCCN1CCN(C(=O)c2cccc(-c3noc(C(F)(F)F)n3)c2)CC1,118% (inactive)

row,SMILES,percent growth
1,COc1ccc(N(CCc2cccc(C)n2)C(C)=O)cc1,101% (inactive)
2,Cc1ccc(S(=O)(=O)Nc2ccc(CN3CCN(C(=O)c4cccc(C#N)c4)CC3)cc2)cc1,90.9% (inactive)
3,COc1nc2ccc(Br)cc2cc1[C@@H](c1ccccc1)[C@@](O)(CCN(C)C)c1cccc2ccccc12,100% (inactive)
4,O=C(NC1=NCCS1)c1sc2cc(F)ccc2c1Cl,107% (inactive)
5,Cc1ccc(NC(=O)c2nc[nH]c2C(=O)Nc2nc3ccccc3[nH]2)c(C)c1,147% (inactive)
6,CNC(=O)c1cc(S(=O)(=O)N2CCN(c3ccccn3)CC2)cs1,143% (inactive)
7,CC1CC1C(=O)NC1CCN(CC2(c3ccccc3)CCCCC2)CC1 (centres undefined),92.9% (inactive)
8,CCOC(=O)NC(=O)c1ccsc1NC(=O)c1nc2ccccc2s1,78.6% (inactive)
9,CCc1nc2ccccc2n1CC(O)COc1cc(C)ccc1Cl (centres undefined),93.7% (inactive)
10,CC1CCCCN1C(=O)NCCc1coc(-c2ccc(F)cc2)n1 (centres undefined),70% (inactive)
11,FC(F)(F)c1cccc(-c2nc3c(NCc4ccncc4)nccc3[nH]2)c1,72.4% (inactive)
12,NS(=O)(=O)c1cccc(-c2ccc3ncc(N4CCOCC4)nc3c2)c1,106% (inactive)
13,CC(C)C(Oc1cccc2ccccc12)C(=O)O (centres undefined),118% (inactive)
14,CC(C)(C)OC(=O)N1CCN(c2nccc(-c3ccc(-c4ccc(Cl)cc4)s3)n2)CC1,103% (inactive)
15,CC(C)(C)c1cc(C(=O)N2CCN(c3nccnc3C#N)CC2)n(Cc2ccccc2)n1,56.8% (inactive)
16,O=C(C1CCN(c2nnc(-n3cccc3)s2)CC1)N1CCC(Cc2ccccc2)CC1,108% (inactive)
17,COc1ccc(Cn2cnc3c(-c4ccco4)nc(Cl)nc32)cc1,82.7% (inactive)
18,Nc1ncc(-c2cn[nH]c2)cc1-c1nc2cc(Cl)cnc2[nH]1,127% (inactive)
19,CCOc1ccccc1C(=O)Nc1cccc(-c2nc3ncccn3c2C)c1,97.2% (inactive)
